PubChem BioAssay AID720553 (National Center for Advancing Translational Sciences (NCATS), 2013)
In all, about 340,000 compounds went through this assay and about 3,300 (0.97%) were called active. The entries come from a sample that favours actives as a whole. Unmarked numbers belong to inactive results.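 Rule for the calls: active = maximum activity change below -70%; inconclusive = maximum activity change from -70% to -50%; inactive = maximum activity change above -50%.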

System: Potassium voltage-gated channel subfamily H member 2, brain isoform KCNH2 3.1 (human)
Assay: qHTS for Inhibitors of KCHN2 3.1: Mutant qHTS
Conditions: U2OS KCNH2 3.1, thallium flux FluxOr; hits give low values
Text: Many antipsychotic drugs that inhibit the neurotransmitter dopamine also bind to hERG1 channel which might help explain their antipsychotic activity but also produces cardiac side effects. The discovery of the novel KCNH2 3.1 isoform offers a potential new target for the development of antipsychotic drugs without cardiac side effects. This proposal will use a high throughput thallium flux assay developed for KCNH2 to screen compounds that modulate the activity of KCNH2 3.1. The wild type KCNH2 channel will also be screened in parallel to help define the selective modulators of this KCNH2 3.1 potassium channel. The resulting compounds will be validated in electrophysiology experiments. The availability of animal models will allow future testing in vivo for effects on memory and other aspects of animal physiology linked with psychosis. NIH Chemical Genomics Center [NCGC] NIH Molecular Libraries Probe Centers Network [MLPCN] MLPCN Grant: MH096539 Assay Submitter (PI): James Barrow, Johns Hopkins University, Lieber Institute for Brain Development
U2OS cells were resuspended in cell media containing 10% fetal calf serum (FCS) at a concentration of 2 million cells / mL. The solution was treated with the mutant (3.1) virus at 1.77 x 10^8 / mL and allowed to incubate at room temperature in the dark. After 4 hours of incubation, DMEM + 10% fetal bovine serum (FBS) was added to the cell solution. Three microliter was then dispensed into a 1536 tissue culture treated black assay plates which were incubated overnight at 37 C. Two microliter of loading buffer (HBSS + HEPES + Red40 dye quencher + FluxOr dye) was added and the assay plates were incubated for 45 min at room temperature in the dark. […] A stimulation buffer was added to the plate and the second kinetic read (2 min) was obtained. The rate constant was calculated from the kinetic reads and normalized to the positive and negative DMSO controls.
% is set by controls: 0 for no effect and ±100 for the full control effect.

Structure (SMILES)	activity change
COc1cccc(CC2(CO)CCCN(Cc3ccc(OC(F)F)cc3)C2)c1 (stereo not drawn)	-90.5% (active)
CCc1ccc(S(=O)(=O)Nc2cc3c(cc2N2CCCCC2)n(C)c(=O)c(=O)n3C)cc1	-8.37%
CSc1ncccc1C(=O)N1CCCC(Nc2ccc(F)c(F)c2)C1 (stereo not drawn)	-0.997%
CC1CN(C(=O)CCC(=O)NC2CCN(Cc3ccccc3)CC2)c2ccccc2O1 (stereo not drawn)	-0.725%
Cc1nc(N2CCC(C)CC2)c2c(C)c(C(=O)Nc3cc(F)ccc3C)sc2n1	-5.3%
Cc1ccc(C(=O)N/C(=C/C=C/c2ccccc2)C(=O)NCc2ccco2)cc1	-38.2%
CN(CCN1CCOCC1)Cc1nc(-c2ccc3c(c2)OCO3)no1	3.94%
COc1ccc(NC(=O)CCCC2CCCCC2)c(OC)c1	8.96%
COc1ccc(NC(=O)c2cc(-c3ccc(C)o3)nc3ccccc23)cc1	-28.1%
CCCCC(c1nnnn1CS(=O)(=O)c1ccc(C)cc1)N1CCC(C(N)=O)CC1 (stereo not drawn)	5.52%
CC(C)(C)n1nnnc1C(c1ccc(Cl)cc1)N1CCSCC1 (stereo not drawn)	-3.03%
Cc1ccc2c(CN3CCN(S(=O)(=O)c4ccccc4C(F)(F)F)CC3)cc(=O)oc2c1	-74.7% (active)
O[C@H]1C[C@H](c2ccc(Cl)cc2)N(Cc2cccs2)C[C@@H]1n1cc(C2CC2)nn1	8.43%
CCn1c(SCC(=O)N2CCCC2=O)nc2ccccc21	9.56%
S=C1SCN(CCN2CCOCC2)CN1Cc1ccccc1	-10.5%
Cc1c(CN2CCC(n3nccc3NC(=O)CCc3ccccc3)CC2)cnn1C	6.8%
COc1ccc(C(=O)NC2CC2)cc1OC1CCN(Cc2ccc(SC)cc2)CC1	-111% (active)
CCCCCCn1c(=O)n2n(c1=O)C[C@]1(OC(=O)NCc3ccc(OC)c(OC)c3)CN(S(=O)(=O)c3ccc(C)cc3)C[C@]1(O)C2	-6.76%
N#Cc1cccc(Nc2c3c(nc4ccccc24)CCCC3)c1	-94.8% (active)
O=C(Nc1cc(F)ccc1F)c1ccc2c(=O)n3c(nc2c1)CCC3	-2.54%
COc1cc(NC(=O)C2=C(C)OCCS2)c(Cl)cc1C(=O)NCCCN1CCCC(C)C1 (stereo not drawn)	-7.47%

Structure (SMILES)	activity change
COc1cccc(OC)c1C(=O)N1CCN(Cc2ccccc2F)CC1	-6.56%
Cc1ccc(C(=O)NC(C)C(c2cccs2)N2CCOCC2)cc1C (stereo not drawn)	2.91%
Cc1nn(-c2ccccc2)c2c1C(=O)NC(=O)C(C)(C)C2	-21.5%
O=C(CCN1C(=O)c2ccccc2C1=O)Nc1cccc(F)c1	3.35%
O=C(Nc1nonc1-c1ccc(Cl)cc1)c1ccco1	-7.1%
Cc1ccc(C(=O)N/C(=C\c2ccc(F)cc2)C(=O)NCCN2CCOCC2)cc1	-89.5% (active)
Cc1ccc(-c2ccc(CN3C(C)C(=O)N(Cc4cn(CCC5OCCCO5)nn4)CCS3(=O)=O)cc2)cc1 (stereo not drawn)	-4.85%
CCCCCCN1C[C@@H](O)[C@H](n2cc(COC(=O)c3ccccc3)nn2)C[C@@H]1c1ccc(Cl)cc1	-8%
Cc1ccccc1C#CC1=CC(=O)CC(C)(C)C1	-7.29%
Cc1ccc(C(=O)NC(C)c2ccccc2)cc1Br (stereo not drawn)	-9.99%
O=C(Nc1ccccc1N1CCN(C(=O)c2ccccc2)CC1)c1ccco1	-10.9%
O=C(O)CCCN1C(=O)C2C3c4ccccc4C(c4ccccc43)[C@@H]2C1=O (stereo partly drawn)	-134% (active)
O=C(C(c1ccccc1)c1ccccc1)N1CCN(CC(O)COc2ccccc2)CC1 (stereo not drawn)	-70.2% (active)
CCOC(=O)C1CCCN(S(=O)(=O)c2ccc(-n3cnnn3)c(C)c2)C1 (stereo not drawn)	10.1%
COc1ccc(C(C)(C)C)cc1NC(=O)CN(C)C1=NS(=O)(=O)c2ccccc21	-5.7%
CCOc1ccc(S(=O)(=O)NCCC(=O)NNC(=O)c2ccc(F)cc2)cc1	7.87%
COCCN1Cc2cccc(C(=O)Nc3ccccc3OC)c2C1=O	-4.17%
CC(C)c1cc(C(=O)N(C)C2CCCN(Cc3ccccc3F)C2)n(C)n1 (stereo not drawn)	-13.2%
CCC(O)C1CCN(Cc2cn(-c3ccc(OC)cc3)nc2-c2cccc(F)c2)CC1 (stereo not drawn)	-90.7% (active)
Cc1ccccc1CN1CCN(C(=O)c2cccc(F)c2)CC1	-16.7%
Nc1nonc1-n1nnc(C(=O)N/N=C\c2ccncc2)c1CN1CCCCC1	-0.869%

Structure (SMILES)	activity change
CCCCCC(=O)N1C[C@H](O)[C@@H](n2cc(COC(=O)c3ccccc3)nn2)C[C@@H]1c1ccc(C)cc1	-34.6%
O=C(O)c1ccc(F)c(S(=O)(=O)Nc2ccccc2)c1	-0.905%
O=S(=O)(NC1CCCC1)c1ccc(-n2cnnn2)cc1	5.4%
COc1cccc(/C=N/NC(=O)C(=O)N2CCCC2)c1	-74.7% (active)
CCOc1ccc(CCNC(=O)COC(=O)c2ccc(C)c(S(=O)(=O)N3CCOCC3)c2)cc1OCC	11.9%
CC(Oc1ccc(Cl)cc1)C(=O)Nc1ncccn1 (stereo not drawn)	5.84%
C[C@H]1CN(c2ccc(Br)cc2)C(=O)[C@@H]1CC(=O)Nc1ccc(Br)cc1	0.444%
COc1ccc(S(=O)(=O)N(C)C[C@H]2OCc3cnnn3CCCC(=O)N([C@H](C)CO)C[C@H]2C)cc1	11.2%
O=C(NC1CCN(Cc2ccccc2)CC1)c1ccc(Oc2cc(Cl)cc(Cl)c2)o1	-84.5% (active)
Cc1ccc(S(=O)(=O)N2CCOCC2)cc1NC(=O)c1ccncc1	0.781%
CCOC(=O)c1cccc(NS(=O)(=O)c2c(C(=O)N3CCCCCC3)c(C)n(C)c2C)c1	0.277%
O=C(NCc1ccccc1)C1CNCC(C(=O)NCc2ccccc2)C1 (stereo not drawn)	-3.07%
Cc1ccc2[nH]c(=O)c(CN(CC3COCCO3)C(=O)Nc3ccccc3C)cc2c1 (stereo not drawn)	-106% (active)
CNC(=O)C1CN(C(=O)c2cccc(S(=O)(=O)N3CCc4ccccc43)c2)c2ccccc2O1 (stereo not drawn)	-2.85%
COc1ncnc2c1ncn2CCCNCCN1CCOCC1	7.59%
CC(=O)c1ccc(NC(=O)N[C@@H](Cc2ccccc2)C(=O)O)cc1	0.757%
c1ccc(C2c3[nH]c4ccccc4c3CCN2Cc2cccn2-c2cccnc2)nc1 (stereo not drawn)	7.54%
O=[N+]([O-])c1cccc(S(=O)(=O)N2CCCCCC2)c1	-16.9%
O=C(c1ccc(N2CCOCC2)c([N+](=O)[O-])c1)N1CCN(c2ccccc2F)CC1	1.08%
COc1ccc(NC(=O)c2sc3nc(C)nc(N4CCN(c5ccccn5)CC4)c3c2C)c(OC)c1	-30.8%
COc1cc(-c2noc(C3CCCN(S(=O)(=O)c4cccc(Cl)c4)C3)n2)cc(OC)c1OC (stereo not drawn)	-93.6% (active)

Structure (SMILES)	activity change
COc1ccc(C2=NS(=O)(=O)N(C)C(C(=O)NC(C)c3ccccc3)=C2)cc1 (stereo not drawn)	-85% (active)
CC(Sc1nnc(CNC(=O)c2ccccc2F)n1C)C(=O)Nc1nccs1 (stereo not drawn)	-211% (active)
COc1cccc(NC(=S)N(CCc2c(C)[nH]c3ccccc23)Cc2ccco2)c1	-11%
COc1ccc(-c2csc(Nc3cccc(C)n3)n2)cc1OC	-0.0615%
CC(C)N=C1CCCC1C(=S)SSC(=S)C1CCCC1=NC(C)C (stereo not drawn)	8.25%
Cc1cc(N/N=C/c2ccccc2F)c2ccccc2n1	-142% (active)
COC(=O)c1c(NC(=O)c2ccccc2F)sc2c1C(C(=O)OC)CC2 (stereo not drawn)	-2.07%
COCCCn1c(=O)/c(=C/c2ccccc2OC(C)C)s/c1=C(\C#N)C(=O)Nc1ccc(C(=O)O)cc1	1.1%
COc1ccc(NC(=O)C[C@H]2C(=O)N(CCc3ccccc3)C[C@@H]2C)cc1	5.84%
CCc1noc(C)c1C(=O)OCC(=O)c1ccc(NC(=O)CC(C)C)cc1	7.88%
O[C@H]1CN(Cc2cccs2)[C@@H](c2ccc(Cl)cc2)C[C@@H]1n1cc(C2CC2)nn1	1.17%
COc1ccc(C(=O)NCCn2nc(C)cc2C)cc1OC1CCN(C(C)=O)CC1	12.7%
CC(=O)Nc1ccc2c3c(ccc([N+](=O)[O-])c13)CC2	-19%
COc1ccc(C(=O)N2CCC(C(=O)Nc3ccc(C)cc3)CC2)cc1	-27%
C[C@H](CO)N1C[C@H](C)[C@H](CN(C)C(=O)c2ccncc2)OCc2ccccc2-c2c(n(C)c3ccccc23)C1=O	-0.608%
N#Cc1ccc(C2=CC(=O)C[C@H](c3ccc(Cl)cc3)C2)cc1	-83.2% (active)
Cc1cc(C)c2nc(N(CCN(C)C)C(=O)/C=C/c3cccs3)sc2c1	-103% (active)
COc1cccc(OC)c1C(=O)Nc1c(C(=O)N2CCN(c3ccccn3)CC2)oc2ccccc12	-4.91%
Cc1sc2nc(CC(N)=O)[nH]c(=O)c2c1-c1ccccc1	4%
COc1ccc(C(CNC(=O)CSc2ccccc2)N2CCOCC2)cc1 (stereo not drawn)	1.87%
